# From PubChem BioAssay (Tox21)
# Records with an inconclusive call do not appear. A number with no mark means an inactive call. Calls follow the shape of the full dose curve.
# Assay: p53 small molecule agonists, cell-based qHTS assay with human liver microsomes (AID 1963577);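 also: p53 response element beta-lactamase reporter cells with liver microsomes plus NADPH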
# Settings: HCT-116 p53RE-bla with human liver microsomes, ratio, 16 h; series mostly up to 66 µM; activation: at the top concentration
# Description: National Center for Advancing Translational Sciences [NCATS]
# Division of Preclinical Innovation [DPI]
# U.S. Environmental Protection Agency [EPA]
# National Institutes of Environmental Health Sciences [NIEHS]
# National Toxicology Program [NTP]
# U.S. Food and Drug Administration [FDA]
# p53, a tumor suppressor protein, is activated following cellular insult, including DNA damage and other cellular stresses. The activation of p53 regulates cell fate by inducing DNA repair, cell cycle arrest, apoptosis, or cellular senescence. The activation of p53, therefore, is a good indicator of DNA damage and other cellular stresses. […] The activation of the reporter gene under culture conditions can be detected by fluorescence intensity.
# Tox21 Assay Protocol Summary:
# The p53RE-bla cells were dispensed at 4,000cells/3ul/well in 1536-well black-clear bottom plates. After the assay plates were incubated at 37 C, 5% CO2 incubator for 5 hours, 23 nL of compounds dissolved in DMSO, positive controls or DMSO only was transferred to the assay plate. Following compound addition, 3 uL of human liver microsomes (XenoTech, Kansas City, KS) at final concentration of 0.5 mg/mL and 1uL of Beta-Nicotinamide adenine dinucleotide 2-phosphate (NADPH) at final concentration of 0.5 mg/mL were transferred to the assay plate. The plates were incubated at 37 C for 16 hours. 1 uL of LiveBLAzer detection mixture was added to each well and the plates were incubated at room temperature in the dark for 2 h.
# % is scaled to controls: 0 for no effect and ±100 for the full control effect.
row,Compound,activation
1,CC(O)COC(C)(C)C (stereo not given),-0.0266%
2,Nc1cc(C(=O)O)c(O)c(S(=O)(=O)O)c1,0.163%
3,CC1(C)S[C@@H]2[C@H](NC(=O)Cc3ccccc3)C(=O)N2[C@H]1C(=O)O (tested in a mixture with another compound),-4.13% [at 30.3 µM]
4,c1ccc(C(O[C@H]2CCCN(CCc3ccc4c(c3)OCO4)C2)c2ccccc2)cc1,-0.637% [at 30.3 µM]
5,C/C=C(\C)C(=O)OCCc1ccccc1,-0.977%
6,O=C(O)COCC(=O)O,2.09%
7,O=C1CC2(CCCC2)CC(=O)N1,-2.56% [at 30.3 µM]
8,O=c1c(O)c(-c2ccc(O)cc2O)oc2cc(O)cc(O)c12,-8.41%
9,CCCCOc1cc(C(=O)OCCN(CC)CC)ccc1N,11.6% [at 30.3 µM]
10,C=C(C)C(=O)OCCCCCCCCCCOC(=O)C(=C)C,-8.62%
11,CCCCS(=O)(=O)N[C@@H](Cc1ccc(OCCCCC2CCNCC2)cc1)C(=O)O,-0.141% [at 30.3 µM]
12,Oc1ccc2c(c1)OCO2,-0.121%
13,CNCCc1ccccn1,3.41% [at 30.3 µM]
14,CC1c2ccccc2CN1NC(=O)c1ccc(Cl)c(S(N)(=O)=O)c1 (stereo not given),8.01% [at 30.3 µM]
15,COc1ccc(C2C(=O)c3ccccc3C2=O)cc1,0.305% [at 30.3 µM]
16,CC(C)(Sc1cc(C(C)(C)C)c(O)c(C(C)(C)C)c1)Sc1cc(C(C)(C)C)c(O)c(C(C)(C)C)c1,-0.123% [at 30.3 µM]
17,CC(C)(C)c1cccc(O)c1,-4.34%
18,COC(=O)N/N=C/c1c[n+]([O-])c2ccccc2[n+]1[O-],3.24% [at 30.3 µM]
19,O=C(O)Cc1ccc(-c2ccccc2)cc1,1.36% [at 30.3 µM]
20,NC(=O)NS(=O)(=O)c1ccc(N)cc1,0.618% [at 30.3 µM]

row,Compound,activation
1,C1CC(COCC2CO2)CCC1COCC1CO1 (stereo not given),0.664%
2,O=CN1CCCCC1,0.946%
3,CC(=O)Oc1cc(C(C)C)c(OCCN(C)C)cc1C,0.566% [at 30.3 µM]
4,CC(=O)Nc1cc(S(=O)(=O)O)cc2cc(S(=O)(=O)O)c(N=Nc3ccccc3)c(O)c12,1.27%
5,CC(=O)NC(=O)c1ccccc1O,-0.724% [at 30.3 µM]
6,NCCS,0.573% [at 30.3 µM]
7,C=C/C(C)=C/C/C=C(\C)CCC=C(C)C,-5.12%
8,O=C(OCc1ccccc1)C(=O)OCc1ccccc1,2.52%
9,Cc1c[nH]c2ccccc12,-19.2% [at 30.3 µM]
10,CCCCCCC(CCCCCCCCCCC(=O)OCC(COC(C)=O)OC(C)=O)OC(C)=O (stereo not given),1.54% [at 30.3 µM]
11,Cc1ccco1,0.345%
12,Cc1ccsc1/C=C/C1=NCCCN1C,5.74% [at 30.3 µM]
13,CCN(CC)C(=O)N(CC)CC,0.451%
14,CCCCC(CC)COC(=O)COc1ccc(Cl)cc1C (stereo not given),3.36%
15,CCOC(=O)COC(=O)c1ccccc1C(=O)OCC,2.87%
16,CCCCOC(=O)CC,-1.71%
17,COC(=O)NN,1.39%
18,C[Si]1(C)O[Si](C)(C)O[Si](C)(C)O1,3.81%
19,CN(C)C(=O)CNC(=O)Cc1ccccc1,0.646% [at 30.3 µM]
20,CN=C(NC#N)Nc1ccc(C2=NNC(=O)CC2C)cc1 (stereo not given),1.08% [at 30.3 µM]
